Bioassay records as filed in PubChem.
DT40 TDP1 no CPT: qHTS for Inhibitors of human tyrosyl-DNA phosphodiesterase 1 (TDP1): qHTS in cells in absence of CPT | DT40 Tdp1-/- hTDP1 cells, no CPT, ATP luminescence, 48 h | Potency, µM (highest dose often 46.2 µM), for the others: top-dose activity change, negative = growth inhibition, hits mostly inhibitors | 420,000 compounds, 15% hits; note: potency is the fitted concentration of half-maximal effect; nearly all actives have a fitted effect of over 55% in size
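Luminescent ATP content (CellTiter-Glo) served as the growth readout. Knockout chicken DT40 cells expressing human TDP1 were exposed to compounds without camptothecin for a minimum 48 hr at 37 °C.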
IL1B secr inh: qHTS for Inhibitors of Inflammasome Signaling: IL-1-beta AlphaLISA Primary Screen | activity change, % at 57.5 µM | THP-1 LPS/ATP IL-1B secretion, AlphaLISA, 16 h; active compounds read low | 360,000 compounds, 4.7% hits; in the data active = activity change below about -50%; inconclusive = mostly about -30% to -49%
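THP-1 cells pretreated 1 hr with compounds (up to 57.5 uM final), then stimulated with LPS (250 ng/mL final) plus ATP (1.25 mM final); secreted IL-1B measured by AlphaLISA after 16 hr, decreased signal indicating inhibition.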
RORgamma inh: qHTS for inhibitors of ROR gamma transcriptional activity; Nuclear receptor ROR-gamma (Mus musculus), P51450; Drosophila S2 Gal4-RORgamma UAS-luciferase reporter, 20 h; Potency, µM (highest dose often 53.6 µM), for inactives: at the top dose activity change, negative = inhibition, hits mostly inhibitors; 310,000 compounds, 5.4% hits; AID 2551, 2010; note: potency is the fitted concentration of half-maximal effect; nearly all actives have a fitted effect of over 60% in size
Target sequence (P51450 whole entry, looked up, the tested form may be a part): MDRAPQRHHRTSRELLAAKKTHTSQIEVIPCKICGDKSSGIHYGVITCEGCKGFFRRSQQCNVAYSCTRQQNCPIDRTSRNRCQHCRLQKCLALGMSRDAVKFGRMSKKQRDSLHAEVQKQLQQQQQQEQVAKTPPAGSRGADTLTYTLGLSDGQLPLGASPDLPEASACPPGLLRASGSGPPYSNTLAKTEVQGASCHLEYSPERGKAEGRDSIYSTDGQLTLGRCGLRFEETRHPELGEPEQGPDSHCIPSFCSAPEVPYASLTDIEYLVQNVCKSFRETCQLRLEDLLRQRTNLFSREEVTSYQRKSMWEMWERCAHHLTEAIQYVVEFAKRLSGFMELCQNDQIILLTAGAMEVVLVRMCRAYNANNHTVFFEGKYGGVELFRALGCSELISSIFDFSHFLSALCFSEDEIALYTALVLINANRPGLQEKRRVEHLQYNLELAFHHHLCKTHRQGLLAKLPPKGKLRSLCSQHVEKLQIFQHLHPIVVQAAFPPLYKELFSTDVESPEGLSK
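Stably transfected Drosophila Schneider cells are the test system, with ROR gamma fused to Gal4 and luciferase under UAS control; luminescence is read after 20 hr of 700 uM copper sulfate induction at ambient temperature.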
DT40 TDP1 CPT: qHTS for Inhibitors of human tyrosyl-DNA phosphodiesterase 1 (TDP1): qHTS in cells in presence of CPT; chicken DT40 Tdp1-/-;hTDP1 cells + 20 nM CPT, ATP luminescence, 48 h; Potency, µM (titrated, usually from 46.2 µM), for inactives: top-dose activity change, negative = growth inhibition, actives largely listed as inhibitors; 420,000 compounds, 12% hits; note: potency is the fitted concentration of half-maximal effect; nearly all actives have a fitted effect of over 55% in size
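Chicken DT40 Tdp1-/- cells stably complemented with human TDP1 were seeded at 400 cells/well in medium containing 20 nM camptothecin, exposed to pin-transferred compounds, and grown at 37 °C for at least 48 hr. Viability was read as ATP luminescence.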
VP16 counter: VP16 counterscreen qHTS for inhibitors of ROR gamma transcriptional activity; Drosophila S2 Gal4-VP16 UAS-luciferase, luminescence, 20 h; Potency, µM (top dose mostly 53.6 µM), without a hit: at the top dose activity, negative = inhibition, usual class: inhibitors; 310,000 compounds, 3.5% hits; AID 2546, 2010;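 note: Gal4-VP16 expression switched on by copper sulfate through the metallothionein promoter; potency is the fitted concentration of half-maximal effect; nearly all actives have a fitted effect of over 50% in size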
LDHA inh: qHTS assay for inhibitors of human lactate dehydrogenase; L-lactate dehydrogenase A chain (Homo sapiens), P00338; purified LDHA, NADH/diaphorase-resazurin fluorescence; active compounds read low; activity change, % (values are at about 110 or 230 µM); 480,000 compounds, 0.15% hits; AID 1347041, 2019; in the data active = activity change below about -30%; inconclusive = mostly about -25% to -30%;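 note: plate controls were DMSO wells for no effect and wells without enzyme for full effect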
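Human LDH5 (2 nM) was incubated with 0.06 mM NADH and 0.2 mM pyruvate for 5 min at room temperature in Tris pH 7.4. Remaining NADH was coupled through diaphorase/resazurin, and resorufin fluorescence was read at 0 and 20 min.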
* marks the source's active call; other numbers are inactive results; ? = inconclusive; nt = not tested or not shown; ! = not confirmed by another sample; [ ] = another dose, or the depositor's remark. Rows were chosen to be rich in hits. Some 18% of all compounds tested hit in one or more screens of this group. Unless noted, calls come from the whole dose curve; as a rule, active = well fitted curve in the direction sought with a large enough effect; inconclusive = small, poorly fitted or top-dose-only effect, or another doubt; inactive = no such curve, though single readings can be large; an effect the other way counts as inactive or inconclusive. Unless noted, % is set by controls: 0 for no effect and ±100 for the full control effect.

SMILES	DT40 TDP1 no CPT	IL1B secr inh	RORgamma inh	DT40 TDP1 CPT	VP16 counter	LDHA inh
c1ccc(Cc2nn3c(COc4ccccc4)nnc3s2)cc1	18µM*	-6	25%	?	17%[0.365 µM]	-2
Cc1cc(-c2nc3ccccc3s2)ccc1NC(=O)c1ccccc1C	nt	nt	nt	nt	nt	0
COc1ccc(Cc2nnc(NC(=O)CSc3ccccc3)s2)cc1OC	?	7	-45%	-27%	-4%	-4
CCCCCCCCNC(C)C(O)c1ccc(SC(C)C)cc1 (stereo unspecified)	16µM*	-86*	11µM*!	18µM*	?	4
C=C(C)CNC(=S)N/N=C/c1ccc(NC(C)=O)cc1	-18%	11	?	14%	3%	-2
CCCOC(=O)Nc1nc2ccccc2o1	?	18	14µM*	?	?	2
COc1ccc(CCNC(=O)CCc2c(C)nc3c(c(C)nn3-c3ccccc3)c2C)c(OC)c1	16µM*	nt	nt	23µM*	nt	-2
CCN(Cc1cccs1)C(=O)c1cccs1	nt	nt	nt	nt	nt	6
Cc1ccc(CN2CCc3c(OCC(=O)Nc4cccc(C)c4C)cccc3C2=O)cc1	nt	nt	?	nt	-14%	nt
CCc1c(C)nc2ncnn2c1N1CCCC(C(=O)Nc2cc(F)ccc2C)C1 (stereo unspecified)	21µM*	-5	32%	16µM*	-7%	-8
CCc1ccc(Nc2nc(N)nc(CSc3nc4ccccc4s3)n2)cc1	?	21	13µM*	?	?	2
O=C(Nc1ccccc1N1CCOCC1)c1cccc2c(Br)cccc12	18µM*	-3	5%	?	7%	-1
Cc1ccc(Cc2cnc(NC(=O)c3ccco3)s2)cc1	?	2	?	-85%	5.6µM*	1
Cc1noc(C)c1C(=O)N1CCCC(N2CCN(c3cccc(C(F)(F)F)c3)CC2)C1 (stereo unspecified)	-20%	16	?	-17%	2%	-3
Cn1cc(C(=O)N2CCN(Cc3ccc4c(c3)OCCO4)CC2)c(-c2ccc3c(c2)OCCCO3)n1	nt	nt	nt	nt	nt	8
CCN(CC)S(=O)(=O)c1ccc(-c2cc(C(=O)OC)sc2C(F)(F)F)cc1	18µM*	-21	?	-30%	2%	-2
COc1ccc(C)cc1Nc1n[n+](-c2ccccc2)c(-c2ccc(SC)cc2)s1	15µM*	8	-13%	18µM*	2%	2
Cc1ccc(/C=N/NC(=O)c2ccncc2)cc1	-8%	23	-11%	6%	-11%	-1
CN1C2CCC1/C(=C/c1cccn1C)C(=O)/C2=C\c1cccn1C	16µM*	-15	5%	23µM*	-13%	3
O=S(=O)(Nc1ccc(-c2nnc(SCc3ccc(Cl)cc3)o2)cc1)c1ccccc1	?	-79*	11%	?	-18%	0
Cc1cccc(N2CCN(C(=O)NC3CCCCC3)CC2C)c1 (stereo unspecified)	-8%	-12	34%	-28%	-3%	0
CCc1ccccc1NC(=O)CSc1ncc(S(=O)(=O)c2ccc(C(C)C)cc2)c(N)n1	?	nt	nt	?	nt	-2
Cc1cc(C)cc(OCC(=O)N(Cc2ccc(N(C)C)cc2)C2CCS(=O)(=O)C2)c1 (stereo unspecified)	-25%	-17	37%	3%	-3%	4
O=C(Nc1ccc(Br)cc1)N1CCC(CN2CCCC2)CC1	-13%	nt	nt	?	nt	0
Cc1ccc(CN(C)Cc2ccco2)cc1	nt	nt	nt	nt	nt	8
SMILES	DT40 TDP1 no CPT	IL1B secr inh	RORgamma inh	DT40 TDP1 CPT	VP16 counter	LDHA inh
CC(C)C1S/C(=N/N=C/c2ccco2)NC1=O (stereo unspecified)	-4%	18	0.2µM*	-13%	3.2µM*	1
COc1ccc(CC(=O)N2CCC(NS(=O)(=O)c3ccc(C)cc3)CC2)cc1	nt	nt	nt	nt	nt	-5
CCOc1ccccc1Oc1coc2cc(OS(C)(=O)=O)ccc2c1=O	nt	nt	nt	nt	nt	-6
Cc1ccc(-c2cnc(CCC(=O)N(C)C(C)c3ccc(S(N)(=O)=O)cc3)o2)cc1C (stereo unspecified)	nt	nt	nt	nt	nt	13
O=C(NCCN1C(=O)S/C(=C\c2ccccc2F)C1=O)C1CCN(S(=O)(=O)c2cccs2)CC1	?	?	?	?	-10%	-3
Cc1ccc(/C=C/C(=O)c2c(C)cc(C)[nH]c2=O)cc1	11µM*	-94*	?	8.9µM*	?	-7
O=C(CCc1nnc2ccc(NCc3ccco3)nn12)Nc1ccc2c(c1)OCO2	nt	nt	nt	nt	nt	19
COc1ccc(CCNC(=O)c2cc3sccc3n2Cc2ccc(Cl)cc2)cc1OC	15µM*	nt	nt	13µM*	nt	2
Cc1ccc(C)c(Nc2nn3c(=O)c4ccc(C(=O)NC5CCCCC5)cc4nc3s2)c1	8.2µM*	nt	nt	7.3µM*	nt	-2
Cc1ccccc1NC(=O)c1cc(C2CC2)nc2ccccc12	nt	nt	nt	nt	nt	7
COc1ccc(Cl)cc1NC(=O)CSc1nc(-c2ccco2)cc(C(F)(F)F)n1	16µM*	nt	nt	18µM*	nt	-14
CCC(NC(=O)c1[nH]c(C)c(C(C)=O)c1C)c1ccc(Br)cc1 (stereo unspecified)	15µM*	?	11%	?	-6%	5
CCCCCCCC(=O)N/N=C(\C)c1ccc(N)cc1	nt	nt	19%	nt	-15%	nt
Cc1cc(-n2c(SCC(=O)Nc3ccc(Br)cc3)nc3n[nH]c(C)c3c2=N)ccc1Cl	?	16	?	?	20µM*	-8
COc1cc(OC)c2c(C)c(CC(=O)NCC3(N4CCN(C)CC4)CCCCC3)c(=O)oc2c1	nt	nt	nt	nt	nt	9
Nc1ccc(C(=O)OC2CCCC2)cc1	nt	nt	nt	nt	nt	9
O=c1nc(-c2ccccc2)c2cc(SC(F)F)ccc2[nH]1	0.41µM*	5	26%	-5%	-2%	-3
O=C(COc1ccc(Cl)cc1Cl)c1ccc[nH]1	-14%	-21	-5%	-18%	6%	-14
CC(C)(C)OC(=O)[C@H](CCCCN)NC(=O)c1nc[nH]c1C(=O)NCCCCCN	-10%	16	nt	-2%	nt	-6
CC(C)(C)c1ccc(C(=O)Nc2cccc(-n3cnnn3)c2)cc1	2.6µM*	-14	5%	?	-15%	2
